The results in this text go back to PubChem BioAssay (EPA / NIEHS).

The source made the active and inactive calls. The calls were made as follows, unless noted: active = hit-call score of the fitted dose curve at least 0.9, where 1 is the maximum; inactive = score below 0.9.

Read-out in assay [1]: Protein phosphatase 2A (PPP2R4), PTPA (gene 5524)
Put plainly: LTEA_HepaRG_PPP2R4: Life Technologies and Expression Analysis (LTEA) Assay for Protein phosphatase 2A (PPP2R4) using HepaRG (AID 2283522). The note with it: mRNA level, 48 h; actives raise or lower the signal. The procedure, abridged: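 Cells were plated, cultured 48 h, switched to serum-free induction medium, then dosed for 48 h (8 points, max 100 uM, 0.5% DMSO). RNA was isolated and PPP2R4 expression measured by TaqMan qRT-PCR.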

Read-out in assay [2]: Phosphatase and tensin (PTEN), PTEN (gene 5728)
Briefly: LTEA_HepaRG_PTEN: Life Technologies and Expression Analysis (LTEA) Assay for Phosphatase and tensin (PTEN) using HepaRG (AID 2283523). The following applies: mRNA level, 48 h; actives raise or lower the signal. In short, it runs like this: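 HepaRG, 48 h exposure, 8-pt half-log series from 100 uM top, 0.5% DMSO vehicle, duplicates. Readout: Fluidigm qRT-PCR of PTEN transcript; housekeeping normalization (ACTB, GAPDH, POLR2A). Gain or loss fitted relative to DMSO baseline.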

Read-out in assay [3]: solute carrier (SLC22A1), SLC22A1 (gene 6580)
Briefly: LTEA_HepaRG_SLC22A1: Life Technologies and Expression Analysis (LTEA) Assay for solute carrier (SLC22A1) using HepaRG (AID 2283524). The note with it: mRNA level, 48 h; actives raise or lower the signal. The procedure, abridged:
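qRT-PCR readout (TaqMan, Fluidigm arrays) of SLC22A1 transcript, normalized to three housekeeping genes; bidirectional curve fit relative to 0.5% DMSO vehicle. Differentiated human HepaRG cells, 48 h chemical exposure, top concentration 100 uM, half-log steps, eight points.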

Read-out in assay [4]: Pyruvate Dehydrogenase Kinase 4 (PDK4), PDK4 (gene 5166)
Briefly: LTEA_HepaRG_PDK4: Life Technologies and Expression Analysis (LTEA) Assay for Pyruvate Dehydrogenase Kinase 4 (PDK4) using HepaRG (AID 2283525). The following applies: mRNA level, 48 h; actives raise or lower the signal. In short, it runs like this: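 HepaRG (human liver line), 48 h chemical exposure, 8-pt half-log CRC top 100 uM, 0.5% DMSO vehicle, duplicates. Readout: TaqMan qRT-PCR of PDK4 mRNA, housekeeping-normalized; gain/loss fit relative to DMSO baseline.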

Read-out in assay [5]: NAD(P)H dehydrogenase [quinone] 1 (NQO1), NQO1 (gene 1728)
Put plainly: LTEA_HepaRG_NQO1: Life Technologies and Expression Analysis (LTEA) Assay for NAD(P)H dehydrogenase [quinone] 1 (NQO1) using HepaRG (AID 2283526). The note with it: mRNA level, 48 h; actives raise or lower the signal. In short, it runs like this: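 Transcript induction or suppression is quantified by qRT-PCR in human HepaRG liver cells dosed for 48 hours. Eight half-log concentrations topping at 100 uM are used, with 0.5% DMSO as vehicle and baseline.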

Read-out in assay [6]: Nuclear factor erythroid 2-related factor 2 (Homo sapiens) (UniProt Q16236)
Put plainly: LTEA_HepaRG_NFE2L2: Life Technologies and Expression Analysis (LTEA) Assay for Nuclear factor erythroid 2-related factor 2 (NFE2L2) Transcription Factor using HepaRG (AID 2283527).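 Also: TaqMan qRT-PCR transcript level normalised to ACTB GAPDH and POLR2A housekeeping genes.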 The note with it: mRNA level, 48 h; actives raise or lower the signal. In short, it runs like this:
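HepaRG, 48 h dosing, 8-pt half-log series from 100 uM in 0.5% DMSO, duplicates. Read-out: NFE2L2 mRNA by qRT-PCR (ACTB/GAPDH/POLR2A normalization). Bidirectional curve fit vs DMSO baseline.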

Read-out in assay [7]: succinate dehydrogenase complex iron sulfur subunit B (SDHB), SDHB (gene 6390)
Put plainly: LTEA_HepaRG_SDHB: Life Technologies and Expression Analysis (LTEA) Assay for succinate dehydrogenase complex iron sulfur subunit B (SDHB) using HepaRG (AID 2283528). The following applies: mRNA level, 48 h; actives raise or lower the signal. The procedure, abridged: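 A human HepaRG culture in serum-free induction medium received test chemicals for 48 h over an eight-point range capped at 100 uM. SDHB expression change was quantified by qRT-PCR.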

Read-out in assay [8]: Signal transducer and activator of transcription 3 (Homo sapiens) (UniProt P40763)
Briefly: LTEA_HepaRG_STAT3: Life Technologies and Expression Analysis (LTEA) Assay for Signal transducer and activator of transcription (STAT3) using HepaRG (AID 2283529). The note with it: mRNA level, 48 h; actives raise or lower the signal. In short, it runs like this:
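HepaRG, 48 h exposure, 8-pt half-log series (top 100 uM), 0.5% DMSO vehicle, duplicates. Readout: STAT3 transcript by Fluidigm qRT-PCR, housekeeping-normalized; bidirectional fit vs DMSO baseline.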

Read-out in assay [9]: solute carrier (SLCO1B1), SLCO1B1 (gene 10599)
Briefly: LTEA_HepaRG_SLCO1B1: Life Technologies and Expression Analysis (LTEA) Assay for solute carrier (SLCO1B1) using HepaRG (AID 2283530). The following applies: mRNA level, 48 h; actives raise or lower the signal. The procedure, abridged: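 Differentiated human HepaRG cells, plated 48 h, switched to serum-free induction medium and exposed in duplicate for 48 h to 8 half-log concentrations (top 100 uM) in 0.5% DMSO. SLCO1B1 mRNA by TaqMan qRT-PCR, normalized to ACTB/GAPDH/POLR2A.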

Read-out in assay [10]: sulfotransferase 2A1 (SULT2A1), SULT2A1 (gene 6822)
Put plainly: LTEA_HepaRG_SULT2A1: Life Technologies and Expression Analysis (LTEA) Assay for sulfotransferase 2A1 (SULT2A1) using HepaRG (AID 2283531). The following applies: mRNA level, 48 h; actives raise or lower the signal. In short, it runs like this:
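Differentiated human HepaRG cells in serum-free induction medium were exposed for 48 h to eight half-log concentrations (top 100 uM, 0.5% DMSO). SULT2A1 mRNA was measured by qRT-PCR, normalized to ACTB, GAPDH and POLR2A, and fitted bidirectionally against DMSO.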

Read-out in assay [11]: Transforming Growth Factor (TGFA), TGFA (gene 7039)
Briefly: LTEA_HepaRG_TGFA: Life Technologies and Expression Analysis (LTEA) Assay for Transforming Growth Factor (TGFA) using HepaRG (AID 2283532). The note with it: mRNA level, 48 h; actives raise or lower the signal. In short, it runs like this: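 qRT-PCR read-out of TGFA transcript, normalized to three housekeeping genes, fitted bidirectionally against 0.5% DMSO baseline. Human HepaRG cultures received chemicals for 48 h at eight half-log concentrations, top 100 uM.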

Read-out in assay [12]: Transforming Growth Factor (TGFB1), TGFB1 (gene 7040)
Put plainly: LTEA_HepaRG_TGFB1: Life Technologies and Expression Analysis (LTEA) Assay for Transforming Growth Factor (TGFB1) Transporter using HepaRG (AID 2283533). The note with it: mRNA level, 48 h; actives raise or lower the signal. The procedure, abridged:
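Differentiated human HepaRG cells in serum-free induction medium were exposed in duplicate for 48 h to eight concentrations (top 100 uM, half-log steps, 0.5% DMSO). TGFB1 mRNA was quantified by qRT-PCR, normalized to ACTB, GAPDH, POLR2A, and fitted bidirectionally against DMSO.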

Read-out in another assay: TIMP1, TIMP1 (gene 7076)
Briefly: LTEA_HepaRG_TIMP1: Life Technologies and Expression Analysis (LTEA) Assay for TIMP1 using HepaRG (AID 2283534). The note with it: mRNA level, 48 h; actives raise or lower the signal. In short, it runs like this: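 Differentiated human HepaRG cells in serum-free induction medium were exposed 48 h to chemicals (8 half-log concentrations, top 100 uM, 0.5% DMSO). TIMP1 mRNA was quantified by TaqMan qRT-PCR, normalized to ACTB/GAPDH/POLR2A; bidirectional fit versus DMSO.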

Read-out in assay [13]: Tumor necrosis factor receptor 1 (TNFRSF1A), TNFRSF1A (gene 7132)
Put plainly: LTEA_HepaRG_TNFRSF1A: Life Technologies and Expression Analysis (LTEA) Assay for Tumor necrosis factor receptor 1 (TNFRSF1A) using HepaRG (AID 2283535). The following applies: mRNA level, 48 h; actives raise or lower the signal. In short, it runs like this:
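Differentiated human HepaRG cells were exposed in duplicate for 48 h in serum-free induction medium to eight concentrations (top 100 uM, half-log steps, 0.5% DMSO). TNFRSF1A mRNA was quantified by qRT-PCR, normalized to ACTB, GAPDH and POLR2A, then fitted bidirectionally against DMSO.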

Read-out in assay [14]: Thyroid Hormone Responsive (THRSP), THRSP (gene 7069)
Briefly: LTEA_HepaRG_THRSP: Life Technologies and Expression Analysis (LTEA) Assay for Thyroid Hormone Responsive (THRSP) using HepaRG (AID 2283536). The following applies: mRNA level, 48 h; actives raise or lower the signal. In short, it runs like this:
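qRT-PCR read-out (Fluidigm TaqMan), housekeeping-normalized (ACTB/GAPDH/POLR2A). HepaRG, 48 h chemical exposure, 8-pt half-log series from 100 uM in 0.5% DMSO, duplicates. Bidirectional curve fit vs 0.5% DMSO baseline.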

Read-out in assay [15]: UDP glucuronosyltransferase (UGT1A1), UGT1A1 (gene 54658)
Briefly: LTEA_HepaRG_UGT1A1: Life Technologies and Expression Analysis (LTEA) Assay for UDP glucuronosyltransferase (UGT1A1) using HepaRG (AID 2283538). The note with it: mRNA level, 48 h; actives raise or lower the signal. In short, it runs like this:
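Cells are plated, cultured 48 h, switched to serum-free induction medium, then dosed 48 h at eight concentrations (max 100 uM, 0.5% DMSO). RNA is isolated and UGT1A1 expression measured by qRT-PCR; changes versus DMSO are fitted in both directions.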

Read-out in assay [16]: UDP glucuronosyltransferase (UGT1A6), UGT1A6 (gene 54578)
Briefly: LTEA_HepaRG_UGT1A6: Life Technologies and Expression Analysis (LTEA) Assay for UDP glucuronosyltransferase (UGT1A6) using HepaRG (AID 2283539). The following applies: mRNA level, 48 h; actives raise or lower the signal. The procedure, abridged:
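Human HepaRG cells were dosed for 48 h in serum-free induction medium with 0.5% DMSO vehicle, eight-point half-log series from 100 uM, in duplicate. UGT1A6 mRNA was measured by qRT-PCR, normalized to ACTB, GAPDH, POLR2A, and fitted bidirectionally against DMSO.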

Read-out in assay [17]: X-box binding protein 1 (XBP1), XBP1 (gene 7494)
Briefly: LTEA_HepaRG_XBP1: Life Technologies and Expression Analysis (LTEA) Assay for X-box binding protein 1 (XBP1) using HepaRG (AID 2283540). The following applies: mRNA level, 48 h; actives raise or lower the signal. The procedure, abridged: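 Differentiated human HepaRG cells in serum-free induction medium were exposed in duplicate for 48 h to eight half-log concentrations up to 100 uM in 0.5% DMSO. XBP1 mRNA was quantified by qRT-PCR, normalised to ACTB, GAPDH and POLR2A, with bidirectional fitting against DMSO.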

A short description of assay [18]: LTEA_HepaRG_LDH_cytotoxicity: Cytotoxicity Assessment in the Life Technologies and Expression Analysis (LTEA) Assay (AID 2283563; active = hit-call score of the fitted dose curve at least 0.9, where 1 is the maximum). The procedure, abridged: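 Differentiated human HepaRG cells, plated 48 h beforehand, were switched to serum-free induction medium and exposed for 48 h to eight half-log concentrations (top 100 uM) in 0.5% DMSO. LDH was measured in spent medium; activity was fitted relative to DMSO vehicle.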

Signal transducer and activator of transcription 3 (Homo sapiens), sequence (P40763 whole entry, looked up): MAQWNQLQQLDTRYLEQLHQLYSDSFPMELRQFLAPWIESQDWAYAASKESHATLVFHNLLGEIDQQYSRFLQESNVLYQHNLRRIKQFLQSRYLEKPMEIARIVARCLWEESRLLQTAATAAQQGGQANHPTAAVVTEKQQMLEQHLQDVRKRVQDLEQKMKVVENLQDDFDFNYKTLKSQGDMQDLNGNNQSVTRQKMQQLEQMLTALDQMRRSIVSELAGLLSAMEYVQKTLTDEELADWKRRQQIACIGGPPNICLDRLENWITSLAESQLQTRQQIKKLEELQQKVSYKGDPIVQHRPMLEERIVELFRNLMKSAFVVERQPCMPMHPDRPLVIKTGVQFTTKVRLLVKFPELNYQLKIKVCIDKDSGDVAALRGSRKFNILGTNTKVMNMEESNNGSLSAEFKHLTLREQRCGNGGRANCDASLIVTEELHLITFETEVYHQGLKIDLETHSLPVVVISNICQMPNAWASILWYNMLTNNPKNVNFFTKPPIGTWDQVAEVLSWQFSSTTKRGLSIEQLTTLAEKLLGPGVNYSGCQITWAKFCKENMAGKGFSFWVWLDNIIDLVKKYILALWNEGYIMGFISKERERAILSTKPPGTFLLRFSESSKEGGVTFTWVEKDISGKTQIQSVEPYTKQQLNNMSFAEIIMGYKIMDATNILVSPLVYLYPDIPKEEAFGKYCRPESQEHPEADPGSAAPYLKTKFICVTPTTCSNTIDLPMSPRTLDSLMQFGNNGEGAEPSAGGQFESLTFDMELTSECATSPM
Nuclear factor erythroid 2-related factor 2 (Homo sapiens), sequence (Q16236 whole entry, looked up): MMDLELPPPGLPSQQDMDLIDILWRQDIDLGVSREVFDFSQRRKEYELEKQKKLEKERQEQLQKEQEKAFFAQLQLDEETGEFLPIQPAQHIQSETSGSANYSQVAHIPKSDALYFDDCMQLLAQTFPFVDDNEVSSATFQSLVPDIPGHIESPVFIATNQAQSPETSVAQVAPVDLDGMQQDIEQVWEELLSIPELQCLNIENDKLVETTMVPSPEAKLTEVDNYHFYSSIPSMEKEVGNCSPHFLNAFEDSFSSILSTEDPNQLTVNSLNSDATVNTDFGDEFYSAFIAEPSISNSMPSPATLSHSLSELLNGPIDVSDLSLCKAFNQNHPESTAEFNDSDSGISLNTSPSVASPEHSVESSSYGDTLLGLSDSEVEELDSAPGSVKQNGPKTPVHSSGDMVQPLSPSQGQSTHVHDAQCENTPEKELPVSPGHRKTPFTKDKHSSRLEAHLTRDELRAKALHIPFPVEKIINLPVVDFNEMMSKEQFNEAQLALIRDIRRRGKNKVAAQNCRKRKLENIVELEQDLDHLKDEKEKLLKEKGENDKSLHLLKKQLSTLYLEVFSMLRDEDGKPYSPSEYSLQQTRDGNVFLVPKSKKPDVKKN

Usually AC50 stands for the concentration giving half of the maximal activity seen. For the molecule `CC(=NC#N)N(C)Cc1ccc(Cl)nc1`, the result in [1], in [2], in assay [3], in [4], in assay [5] and in assay [6] was inactive. Besides, the result in [7], in [8], in assay [9], in assay [10], in [11] and in assay [12] was inactive. The outcome is “inactive” with TIMP1, TIMP1 (gene 7076); “inactive” in assay [13]; “inactive” in assay [14]; “inactive” in [16]; “inactive” in assay [17]; “inactive” in [18]. In addition, the AC50 in assay [15] is 50 µM (active).

With `CNC(=O)Oc1cccc2c1OC(C)(C)O2`, the outcome in assay [1], in [2], in assay [3], in assay [4], in [5] and in [7] was inactive. The outcome is “inactive” in assay [8]; “inactive” in [9]; “inactive” in assay [10]; “inactive” in assay [11]; “inactive” in assay [12]; “inactive” with TIMP1, TIMP1 (gene 7076). In addition, the result in [13], in assay [14], in assay [15], in assay [16], in [17] and in assay [18] was inactive.
